Assay [1] concerns the target Metallo-beta-lactamase type 2 (Klebsiella pneumoniae) (UniProt C7C422). Nature of the assay: qHTS to identify inhibitors of the New Delhi Metallo-beta-lactamase (NDM): assay validation screen against the NCATS LOPAC Collection (AID 1794843).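 Further: nitrocefin turnover by NDM-1 measured as 485 nm absorbance at plateau; series mostly up to about 38 µM.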 A digest of the protocol:
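NDM-1 at 2 nM final in 50 mM HEPES pH 7.0, 1 uM ZnSO4, 0.01% Tween20, preincubated with LOPAC compounds pinned in DMSO; 50 uM nitrocefin (stock) added. Hydrolysis read as absorbance at 485 nm in the plateau phase.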
Background: qHTS replaces the single test concentration by a dilution series.

In assay [2] the target is Glutathione peroxidase 1 (Homo sapiens) (UniProt P07203). Briefly: Primary qHTS Assay for Inhibitors of Recombinant Selenoprotein Glutathione Peroxidase 1 (GPX1) (AID 1845191). Further: nearly all actives have a fitted effect of over 65% in size. Further: potency means the concentration at half of the fitted maximal effect. The essentials:
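GR-coupled assay: compounds preincubated 30 min at room temperature with GPX1, then reaction started with CHP; final 10 nM GPX1, 1 mM GSH, 0.5 mM CHP, 0.5 mM NADPH, 100 nM GR, 0.01% BSA, pH 7.5 Tris buffer. NADPH fluorescence (340/450 nm) read at 0 and 15 min.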

Assay [3] has as its target Phospholipid hydroperoxide glutathione peroxidase GPX4 (Homo sapiens) (UniProt P36969). Nature of the assay: Primary qHTS Assay for Inhibitors of Recombinant Selenoprotein Glutathione Peroxidase 4 (GPX4) (AID 1845192). Further: nearly all actives have a fitted effect of over 65% in size. Further: potency means the concentration at half of the fitted maximal effect. The essentials:
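GR-coupled assay: recombinant GPX4 preincubated 30 min with compound at room temperature; final 200 nM GPX4, 1 mM GSH, 0.5 mM cumene hydroperoxide, 0.5 mM NADPH, 100 nM GR, 0.01% BSA, pH 7.5 Tris. NADPH fluorescence (340/450 nm) read at 0 and 15 min.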

SMILES strings stand for the structures. Results filed as inconclusive are left out. Active and inactive are the calls of the source. The call rests on the fitted dose curve; in most records, active means well fitted curve in the direction sought with a large enough effect; inconclusive means small, poorly fitted or top-dose-only effect, or another doubt; inactive means no such curve, though single readings can be large; an effect the other way counts as inactive or inconclusive.

Metallo-beta-lactamase type 2 (Klebsiella pneumoniae), sequence (C7C422 whole entry, looked up): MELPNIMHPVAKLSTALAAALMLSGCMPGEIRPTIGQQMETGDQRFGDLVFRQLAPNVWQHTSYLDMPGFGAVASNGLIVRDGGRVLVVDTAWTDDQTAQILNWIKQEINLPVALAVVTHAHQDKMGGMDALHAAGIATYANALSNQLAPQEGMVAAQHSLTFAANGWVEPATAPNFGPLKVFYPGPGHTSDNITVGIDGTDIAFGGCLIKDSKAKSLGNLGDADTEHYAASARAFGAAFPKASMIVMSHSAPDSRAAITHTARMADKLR
Phospholipid hydroperoxide glutathione peroxidase GPX4 (Homo sapiens), sequence (P36969 whole entry, looked up): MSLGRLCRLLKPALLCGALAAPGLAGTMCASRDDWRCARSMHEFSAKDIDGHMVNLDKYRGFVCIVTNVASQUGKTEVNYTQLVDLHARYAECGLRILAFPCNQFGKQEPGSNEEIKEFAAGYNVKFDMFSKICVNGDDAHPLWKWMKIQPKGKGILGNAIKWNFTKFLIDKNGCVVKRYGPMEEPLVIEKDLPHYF
Glutathione peroxidase 1 (Homo sapiens), sequence (P07203 whole entry, looked up): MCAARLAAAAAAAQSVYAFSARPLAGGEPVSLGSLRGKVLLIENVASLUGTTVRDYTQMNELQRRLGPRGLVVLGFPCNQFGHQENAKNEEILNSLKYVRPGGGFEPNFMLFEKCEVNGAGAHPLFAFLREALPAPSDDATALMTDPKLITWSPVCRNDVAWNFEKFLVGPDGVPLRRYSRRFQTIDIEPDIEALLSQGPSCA

As for `C[C@H]1C2Cc3ccc(O)cc3[C@@]1(C)CCN2CC1CC1`, the Potency entry in assay [1], in assay [2] and in assay [3] was “inactive” in each case.
Consider `Oc1ccc2c3c1O[C@H]1c4[nH]c5ccccc5c4C[C@@]4(O)C(C2)N(CC2CC2)CCC314` (stereo partly specified), for which the Potency entry in assay [1], in assay [2] and in assay [3] was “inactive” in each case.
Consider `C=C(CO)C(=O)O[C@H]1C/C(C)=C/CC/C(CO)=C/[C@H]2OC(=O)C(=C)[C@H]12`, for which the Potency result in assay [2] and in assay [3] was “inactive” each time.
Consider `C=C(C)[C@H]1O[C@H]2CC[C@@]3(C)[C@@](O)(CC[C@H]4[C@@H]5OC(C)(C)[C@H]6C[C@@H]7C(=C)Cc8c(Cl)cc9[nH]c(c5c9c8[C@@]76O)[C@@]43C)[C@]23O[C@@H]3[C@H]1O`, for which the Potency entry in assay [2] and in assay [3] was “inactive” throughout.
As for `C[N+]1(C)CCCCC1COC(=O)C(O)(c1ccccc1)c1ccccc1` (stereo unspecified), the Potency entry in assay [2] and in assay [3] was “inactive” in each case.
As to `NCCc1c[nH]c2ccc(C(N)=O)cc12`, the Potency result in assay [1], in assay [2] and in assay [3] was “inactive” each time.
In the case of `Cn1sc(Cl)cc1=O`, the Potency result in assay [2] and in assay [3] was “inactive” each time.
For `c1ccc2sc(SNC3CCCCC3)nc2c1`, the Potency in assay [2] was 28.2 µM (active).
Consider `O=C(OCCN1CCCCC1)C(O)(c1ccccc1)c1ccccc1`, for which the Potency entry in assay [2] and in assay [3] was “inactive” in each case.
Regarding `COc1ccc2c(c1)C13CCCCC1C(C2)N(C)CC3` (stereo unspecified), the Potency entry in assay [1], in assay [2] and in assay [3] was “inactive” each time.
Take `NC(CCCCCP(=O)(O)O)C(=O)O` (stereo unspecified): the Potency result in assay [1], in assay [2] and in assay [3] was “inactive” throughout.
As to `Cc1cccc(NC(=O)N[C@@H]2N=C(c3ccccc3)c3ccccc3N(C)C2=O)c1`, the Potency result in assay [2] and in assay [3] was “inactive” each time.
With `O=C(C[C@@H]1NCCC[C@H]1O)Cn1cnc2cc(Br)c(Cl)cc2c1=O`, the Potency result in assay [2] is “inactive”. For the same compound, the Potency in assay [3] was 17.8 µM (active).
Consider `O=[N+]([O-])c1cc(I)c(O)c(I)c1`, for which the Potency entry in assay [2] is “inactive”.
Consider `CN1CCC(c2c[nH]c3ccc(O)cc23)CC1`, for which the Potency result in assay [1], in assay [2] and in assay [3] was “inactive” in each case.
`C[N+]1(C)CCOC(O)(c2ccc(-c3ccc(C4(O)C[N+](C)(C)CCO4)cc3)cc2)C1` (stereo unspecified): the Potency result in assay [1], in assay [2] and in assay [3] was “inactive” throughout.
Turning to `COc1ccc2c(c1O)-c1cccc3c1[C@@H](C2)N(C)CC3`, the Potency result in assay [2] and in assay [3] was “inactive” in each case.
On to `COC1CC(=O)C23C(=O)NC(CC(C)C)C2C(C)=C(C)C(OO)C3/C=C(\C)CCC(O)C1O` (stereo unspecified), for which the Potency result in assay [2] and in assay [3] was “inactive” each time.
As for `NNC(=O)c1ccc(O)cc1`, the Potency result in assay [1], in assay [2] and in assay [3] was “inactive” throughout.
On to `CCCn1c(=O)c2[nH]c(C3CCCC3)nc2n(CCCOC(=O)c2ccc(S(=O)(=O)F)cc2)c1=O`, for which the Potency entry in assay [1], in assay [2] and in assay [3] was “inactive” in each case.
With `CCC(=O)O[C@@](Cc1ccccc1)(c1ccccc1)[C@@H](C)CN(C)C`, the Potency result in assay [2] and in assay [3] was “inactive” in each case.
Consider `CCCCC[C@@H](O)C1C(=O)OC(C)[C@H](O)/C=C/C=C/C=C/C=C/C=C(\C)C(O)C(O)C(O)C[C@H](O)C[C@H](O)C[C@H](O)C[C@H](O)C[C@@H]1O` (stereo partly specified), for which the Potency result in assay [2] was “inactive”.
As to `C[N+]1(C)C2CCC1CC(OC(=O)c1c[nH]c3ccccc13)C2` (stereo unspecified), the Potency entry in assay [1], in assay [2] and in assay [3] was “inactive” in each case.
Turning to `O=[N+]([O-])c1ccc2nc(N3CCNCC3)ccc2c1`, the Potency entry in assay [1], in assay [2] and in assay [3] was “inactive” each time.
For `CCOc1ccc2c3c1O[C@H]1[C@@H](O)C=C[C@H]4[C@@H](C2)N(C)CC[C@@]341`, the Potency entry in assay [2] and in assay [3] was “inactive” throughout.
Turning to `CC[N+](C)(CC)CCOC(=O)C(O)(c1ccccc1)c1ccccc1`, the Potency entry in assay [2] and in assay [3] was “inactive” throughout.
Turning to `C[C@]12CC[C@H](OS(=O)(=O)O)CC1=CC[C@@H]1[C@@H]2CC[C@]2(C)C(=O)CC[C@@H]12`, the Potency entry in assay [2] was “inactive”.
In the case of `N=C(N)c1ccc(CS(=O)(=O)F)cc1`, the Potency entry in assay [2] and in assay [3] was “inactive” throughout.
Regarding `CCCN(CCC)[C@H]1CCc2c(F)ccc(O)c2C1`, the Potency entry in assay [1], in assay [2] and in assay [3] was “inactive” each time.
Consider `CCC1(C)CC(=O)NC(=O)C1`, for which the Potency result in assay [2] and in assay [3] was “inactive” throughout.
As for `C[C@@H](CO)NC(=O)[C@@H]1C=C2c3cccc4[nH]cc(c34)C[C@H]2N(C)C1`, the Potency entry in assay [2] is “inactive”.
For `O=C(NCNC(=O)NC1C(=O)NC(=O)N1CO)NC1C(=O)NC(=O)N1CO` (stereo unspecified), the Potency result in assay [2] and in assay [3] was “inactive” in each case.
Regarding `CCOC(=O)c1ncn2c1[C@@H]1CCCN1C(=O)c1cc(OC)ccc1-2`, the Potency result in assay [1], in assay [2] and in assay [3] was “inactive” throughout.
As for `O=C1/C(=C/c2ccccc2)C[C@@]2(O)[C@H]3Cc4ccc(O)c5c4[C@@]2(CCN3CC2CC2)[C@H]1O5`, the Potency entry in assay [1], in assay [2] and in assay [3] was “inactive” each time.
`CN1[C@H]2CC[C@@H]1[C@@H](C(=O)O)[C@@H](OC(=O)c1ccccc1)C2`: the Potency entry in assay [2] and in assay [3] was “inactive” throughout.
For `C[C@]12CC[C@@H](O)C[C@H]1CC[C@@H]1[C@@H]2CC[C@]2(C)C(=O)CC[C@@H]12`, the Potency result in assay [2] and in assay [3] was “inactive” each time.
Consider `C[C@H](NC(=O)Cc1cc(F)cc(F)c1)C(=O)N[C@@H]1N=C(c2ccccc2)c2ccccc2N(C)C1=O`, for which the Potency entry in assay [2] and in assay [3] was “inactive” each time.
For the compound `CC(N)Cc1c[nH]c2ccc(O)cc12` (stereo unspecified), the Potency entry in assay [1], in assay [2] and in assay [3] was “inactive” in each case.

The values are drawn from PubChem BioAssay (NCATS).
